The text below walks through data of the OligoGym collection.
Also: reference of the scale not given here.

The first test addresses ZNF543. Nature of the test: pooled miR-30 sensor sort-seq; sequence = guide strand. The settings on record: shRNA.
With TGTAGTGTCGAATGAAACCTGG, the sensor-assay potency score (higher = more potent) is -0.172.
Still for that read-out and setting: with TTTCACTCCAGTGTGAATCTGT the figure was 0.767; with TTCTGTTGAAACTTGTTTCTGT, 0.852.
The sequence TTCTTTTTAAACACTTTCCCGC yielded a sensor-assay potency score (higher = more potent) of -0.356.
Regarding TTCAGAACTCATTTTCTCCAGC, the sensor-assay potency score (higher = more potent) stood at 0.596.
Still for that read-out and setting: to TAATCTTTGTACATACACCATC belongs -0.698; to TTGTACATACACCATCATCTGA, -0.467.
TTCTGTGTAATCTTTGTACATA came in with a sensor-assay potency score (higher = more potent) of -0.793.
On the same count and under the same terms, to TCTTTGTACATACACCATCATC belongs -1.6; to TTCACTTGAGTGTGAATCCGTT, -0.0362.
Take TTTTTAAACACTTTCCCGCATT: the sensor-assay potency score (higher = more potent) is -0.669.
On to TAGGAATTTTTCTCTTCGCGAA, for which the sensor-assay potency score (higher = more potent) was -0.467.

For a further test, the target named is ZNF548. The description is as above. The note with it: shRNA.
Regarding TGTCTAACAAATGTGGAGCTGT, the sensor-assay potency score (higher = more potent) was 0.213.
Still for that read-out and setting: with TCAACAAATGAATAGCTGCAGG the figure was -0.782; with TAACCTCTGACACTCCTACAGA, -0.754; with TGTCTCACTAGGGTGGACCTTC, -0.0557.
The same measure, in the same setting: with TTTCTGGTGATGAACCAGGTGA the figure was -0.687.
